Results filed as inconclusive are left out. Values without a mark were called inactive. Activity calls are given as the source filed them. The call rests on the fitted dose curve; in most records, active means well fitted cell-killing curve with a large enough effect (not every such curve was filed as active); inconclusive means small, poorly fitted or top-dose-only effect, or another doubt; inactive means no such curve, though single readings can be large or run the other way.

The assay is described as follows: qHTS Assay for Agonists of the Relaxin Receptor RXFP1: Cytotoxicity SAR. The note with it: HEK293-RXFP1 viability, ATPLite luminescence, 72 h; series mostly up to 78.1 µM; activity change, negative = cytotoxicity: at the top concentration. An excerpt: The relaxin hormone is involved in the variety of biological functions in normal tissues and diseases. The role of relaxin is well-established in female reproduction and parturition, mammary gland and endometrial development, maintenance of myometrial quiescence during pregnancy. Relaxin signaling through its G protein-coupled receptor (GPCR) RXFP1 results in ECM remodeling through regulation of collagen deposition, cell invasiveness, proliferation and overall tissue homeostasis. […] Recombinant human relaxin (rhRlx) is currently being tested in clinical trials as a protective agent in congestive heart failure, in treating severe preeclampsia, and as an anti-fibrotic agent in systemic sclerosis. In the primary screen, upon relaxin binding RXFP1 activation leads to the activation of adenylate cyclase (AC) via Gs. cAMP will activate PKA, which phosphorylates many signaling proteins. Thus, detection of cAMP increase is an easy and reliable indication of relaxin receptor activation. To screen for agonists of the relaxin receptor, a HEK293T cell line stably transfected with RXFP1 was used. RXFP1 activation was assayed by changes in cAMP levels as detected with a time-resolved fluorescence energy transfer (TR-FRET) cAMP detection kit. We conducted this followup assay to measure the effect of the lead candidates on cell health by measuring ATP levels (ATPLite). NIH Chemical Genomics Center [NCGC] NIH Molecular Libraries Probe Production Centers Network [MLPCN] MLPCN Grant: R03 MH085705-01A1 Assay Submitter (PI): Alexander Agoulnik
In this assay, the luciferase enzyme catalyzes the conversion of the added substrate D-luciferin to oxyluciferin and light with ATP. Thus, the emitted light is proportional to the ATP concentration. To evaluate the cytotoxic properties of the compounds, HEK293-RXFP1 cells were incubated with compounds for 72 h in growth media (DMEM 10% FBS, 1x Pen/Strep, 0.5 mg/mL G418) in 384-well format. After compound incubation, the levels of ATP in each well were measured with the addition of the ATPLite assay reagent.
Turning to `COc1ccccc1CNc1ccccc1C(=O)Nc1cccc(C(F)(F)F)c1`, the Potency was 23.6 µM (active).
Turning to `CCOc1ccccc1C(=O)NCCC(=O)Nc1cccc(S(=O)(=O)C(F)(F)F)c1`, the “activity change, negative = cytotoxicity” value is -65.1%.
Consider `O=C(Nc1ccccc1C(=O)Nc1cccc(C(F)(F)F)c1)c1ccccc1Cl`, for which the Potency was 11.8 µM (active).
The same measure, in the same setting: in the case of `O=C(Nc1cccc(Cl)c1)c1ccccc1NC(=O)C1CCCCC1` it was 29.7 µM (active).
`COCCOc1ccccc1C(=O)Nc1ccccc1C(=O)Nc1cccc(C(F)(F)F)c1`: the “activity change, negative = cytotoxicity” value is -53.3%.
Turning to `Cc1cccc(NC(=O)c2ccccc2NC(=O)C2CCCCC2)c1`, the Potency is 23.6 µM (active).
Still for that read-out and setting: in the case of `COc1ccccc1Nc1ccccc1C(=O)Nc1cccc(C(F)(F)F)c1` it was 23.6 µM (active); in that of `COc1ccccc1C(=O)Nc1ccccc1C(=O)N(C)c1cccc(C(F)(F)F)c1`, 29.7 µM (active).
Regarding `O=C(NCc1ccco1)c1ccccc1NC(=O)c1ccccc1NC(=O)C1CCCCC1`, the “activity change, negative = cytotoxicity” value was -43.9%.
The same measure, in the same setting: for `CCOc1ccccc1C(=O)Nc1ccccc1C(=O)Nc1cccc(C(F)(F)F)c1` the value was -13.9%.
Turning to `O=C(Nc1cccc(C(F)(F)F)c1)c1ccccc1NC(=O)C1CCCCC1`, the Potency was 18.8 µM (active).
Same read-out and setting: for `O=C(Cc1ccccc1)Nc1ccccc1C(=O)Nc1cccc(C(F)(F)F)c1` the value was 47.1 µM (active); for `CCOc1ccccc1C(=O)Nc1sccc1C(=O)Nc1cccc(S(=O)(=O)C(F)(F)F)c1`, 7.47 µM (active).
In the case of `COc1ccccc1C(=O)Nc1ccccc1C(=O)Nc1cccc(C(F)(F)F)c1`, the “activity change, negative = cytotoxicity” value was -43.3%.
For `CCOc1ccccc1C(=O)Nc1ccccc1CNc1cccc(S(=O)(=O)C(F)(F)F)c1`, the “activity change, negative = cytotoxicity” value is -26.1%.
The same measure, in the same setting: for `O=C(Nc1cccc(SC(F)(F)F)c1)c1ccccc1NC(=O)C1CCCCC1` the value was -42.9%.
As for `O=C(Nc1cccc(C(F)(F)F)c1)c1ccccc1NC(=O)C1CCCCCC1`, the Potency was 5.93 µM (active).
Regarding `CCOc1ccccc1-c1nc2c(C(=O)Nc3cccc(S(=O)(=O)C(F)(F)F)c3)cccc2[nH]1`, the “activity change, negative = cytotoxicity” value is 3.81%.
Take `CN(C)CCOc1ccccc1C(=O)Nc1ccccc1C(=O)Nc1cccc(C(F)(F)F)c1`: the “activity change, negative = cytotoxicity” value is -98.1%.
The same measure, in the same setting: in the case of `COc1ccc(C(=O)Nc2ccccc2C(=O)Nc2cccc(C(F)(F)F)c2)cc1` it was -49.6%.
As to `O=C(Nc1ccc(C(F)(F)F)cc1)c1ccccc1NC(=O)C1CCCCC1`, the Potency was 11.8 µM (active).
Still for that read-out and setting: in the case of `COc1ccccc1C(=O)N(C)c1ccccc1C(=O)N(C)c1cccc(C(F)(F)F)c1` it was 59.3 µM (active); in that of `O=C(NCc1cccc(C(F)(F)F)c1)c1ccccc1NC(=O)C1CCCCC1`, 11.8 µM (active).
Same read-out and setting: in the case of `COc1ccccc1C(=O)Nc1cccc(C(=O)Nc2cccc(C(F)(F)F)c2)c1` it was 18.8 µM (active); in that of `O=C(Nc1cccc(-c2ccccc2)c1)c1ccccc1NC(=O)C1CCCCC1`, 14.9 µM (active).
As to `O=C(Nc1cccc(C(F)(F)F)c1)c1ccccc1NC(=O)c1ccccc1OC(F)(F)F`, the “activity change, negative = cytotoxicity” value is -38%.
The same measure, in the same setting: for `CCCCOc1ccccc1C(=O)Nc1ccccc1C(=O)Nc1cccc(S(=O)(=O)C(F)(F)F)c1` the value was -59.1%.
As for `COCCNc1ccccc1C(=O)Nc1cccc(C(F)(F)F)c1`, the Potency is 29.7 µM (active).
Take `CCOc1ccccc1C(=O)Nc1ncccc1C(=O)Nc1cccc(S(=O)(=O)C(F)(F)F)c1`: the Potency is 18.8 µM (active).
For `COc1ccccc1-c1ccccc1C(=O)Nc1cccc(C(F)(F)F)c1`, the Potency was 23.6 µM (active).
For the compound `O=C(Nc1cccc([N+](=O)[O-])c1)c1ccccc1NC(=O)C1CCCCC1`, the “activity change, negative = cytotoxicity” value was -31.8%.
Consider `CC(C)Oc1ccccc1C(=O)Nc1ccccc1C(=O)Nc1cccc(C(F)(F)F)c1`, for which the “activity change, negative = cytotoxicity” value was -63%.
Still for that read-out and setting: for `O=C(Nc1cccc(Br)c1)c1ccccc1NC(=O)C1CCCCC1` the value was -27.7%.
`O=C(Nc1cccc(-c2cccc(C(F)(F)F)c2)c1)c1ccccc1NC(=O)C1CCCCC1`: the Potency was 23.6 µM (active).
Regarding `CSc1cccc(NC(=O)c2ccccc2NC(=O)C2CCCCC2)c1`, the “activity change, negative = cytotoxicity” value is -31%.
For the compound `CC(C)Oc1ccccc1C(=O)Nc1ccccc1C(=O)Nc1cccc(S(=O)(=O)C(F)(F)F)c1`, the Potency is 9.4 µM (active).
For `Cc1ccccc1C(=O)Nc1ccccc1C(=O)Nc1cccc(C(F)(F)F)c1`, the “activity change, negative = cytotoxicity” value is -69.3%.
For the compound `O=C(Nc1cccc(C(F)(F)F)c1)c1ccccc1NC(=O)C1CCCC1`, the “activity change, negative = cytotoxicity” value is -68.8%.
On to `O=C(Nc1ccccc1C(=O)Nc1cccc(C(F)(F)F)c1)c1cccnc1`, for which the “activity change, negative = cytotoxicity” value was -17.2%.
As for `CCOc1ccccc1C(=O)Nc1cnccc1C(=O)Nc1cccc(S(=O)(=O)C(F)(F)F)c1`, the Potency was 23.6 µM (active).

(Values after PubChem BioAssay AID602288 (National Center for Advancing Translational Sciences (NCATS), 2012).)
